# Assay results taken from PubChem BioAssay AID1159580 (chemical genetic matrix, 2015).
# About 2,000 (36%) of roughly 5,500 compounds were called active. Another 18% or so got no clear call; they are omitted. The list shows a part of the results. Unmarked numbers belong to inactive results. Rule as the data show it: active = normalized growth mostly below about 0.91 (no sharp cut-off); inconclusive = no clear call, values can overlap the other calls; inactive = mostly above about 0.92.
# Test: chemical genetic growth profiling, strain panel (AID 1159580);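 also: tested at 20 µM; growth read once vehicle control cultures reached saturation at 30 °C; 1 = growth at the plate median or of vehicle wells; lower values mean less growth of the strain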
# Details: growth OD
smiles,measurement,setting,value
O=[N+]([O-])c1cc([As](=O)(O)O)ccc1O,normalized growth,"S. cerevisiae deletion strains, locus YJR075W, strain HOC1, stronger effect = lower value",1
same,normalized growth,"S. cerevisiae deletion strains, locus YKL009W, strain mrt4, stronger effect = lower value",0.986
same,normalized growth,"S. cerevisiae deletion strains, locus YKL068W, stronger effect = lower value",0.96
same,normalized growth,"S. cerevisiae deletion strains, locus YKL085W, strain MDH1 (second series), stronger effect = lower value",0.484 (active)
same,normalized growth,"S. cerevisiae deletion strains, locus YKL085W, strain MDH1, stronger effect = lower value",0.484 (active)
same,normalized growth,"S. cerevisiae deletion strains, locus YKL160W, strain elf1, stronger effect = lower value",0.959
same,normalized growth,"S. cerevisiae deletion strains, locus YKL190W, strain CNB1, stronger effect = lower value",0.983
same,normalized growth,"S. cerevisiae deletion strains, locus YKR001C, strain vps1, stronger effect = lower value",0.232 (active)
same,normalized growth,"S. cerevisiae deletion strains, locus YKR091W, strain srl3, stronger effect = lower value",0.975
same,normalized growth,"S. cerevisiae deletion strains, locus YLL001W, strain dnm1, stronger effect = lower value",0.936
same,normalized growth,"S. cerevisiae deletion strains, locus YLL026W, stronger effect = lower value",0.97
same,normalized growth,"S. cerevisiae deletion strains, locus YLL041C, strain sdh2, stronger effect = lower value",0.965
same,normalized growth,"S. cerevisiae deletion strains, locus YLR027C, strain aat2, stronger effect = lower value",0.97
same,normalized growth,"S. cerevisiae deletion strains, locus YLR039C, strain RIC1, stronger effect = lower value",1.01
same,normalized growth,"S. cerevisiae deletion strains, locus YLR058C, strain SHM2, stronger effect = lower value",0.998
same,normalized growth,"S. cerevisiae deletion strains, locus YLR102C, strain apc9, stronger effect = lower value",0.243 (active)
same,normalized growth,"S. cerevisiae deletion strains, locus YLR113W, strain HOG1, stronger effect = lower value",1.02
same,normalized growth,"S. cerevisiae deletion strains, locus YLR221C, strain rsa3, stronger effect = lower value",1
same,normalized growth,"S. cerevisiae deletion strains, locus YLR258W, strain gsy2, stronger effect = lower value",0.975
same,normalized growth,"S. cerevisiae deletion strains, locus YLR262C, strain YPT6 (second series), stronger effect = lower value",0.948
same,normalized growth,"S. cerevisiae deletion strains, locus YLR262C, strain YPT6, stronger effect = lower value",1.02
same,normalized growth,"S. cerevisiae deletion strains, locus YLR268W, strain sec22, stronger effect = lower value",0.12 (active)
same,normalized growth,"S. cerevisiae deletion strains, locus YLR320W, strain mms22, stronger effect = lower value",0.984
same,normalized growth,"S. cerevisiae deletion strains, locus YLR330W, strain CHS5, stronger effect = lower value",0.988
same,normalized growth,"S. cerevisiae deletion strains, locus YLR342W, strain FKS1 (second series), stronger effect = lower value",1.07
same,normalized growth,"S. cerevisiae deletion strains, locus YLR342W, strain FKS1, stronger effect = lower value",0.978
same,normalized growth,"S. cerevisiae deletion strains, locus YLR357W, strain rsc2, stronger effect = lower value",0.92
same,normalized growth,"S. cerevisiae deletion strains, locus YLR370C, strain arc18, stronger effect = lower value",0.957
same,normalized growth,"S. cerevisiae deletion strains, locus YLR371W, strain rom2, stronger effect = lower value",0.152 (active)
same,normalized growth,"S. cerevisiae deletion strains, locus YLR384C, strain iki3, stronger effect = lower value",0.938
same,normalized growth,"S. cerevisiae deletion strains, locus YLR418C, strain cdc73, stronger effect = lower value",0.146 (active)
same,normalized growth,"S. cerevisiae deletion strains, locus YML016C, strain PPZ1, stronger effect = lower value",0.988
same,normalized growth,"S. cerevisiae deletion strains, locus YML032C, strain rad52, stronger effect = lower value",0.929
same,normalized growth,"S. cerevisiae deletion strains, locus YML120C, strain ndi1, stronger effect = lower value",0.969
same,normalized growth,"S. cerevisiae deletion strains, locus YML124C, strain tub3, stronger effect = lower value",0.329 (active)
same,normalized growth,"S. cerevisiae deletion strains, locus YMR058W, strain fet3, stronger effect = lower value",0.977
same,normalized growth,"S. cerevisiae deletion strains, locus YMR078C, strain ctf18, stronger effect = lower value",0.548 (active)
same,normalized growth,"S. cerevisiae deletion strains, locus YMR125W, strain sto1, stronger effect = lower value",0.943
same,normalized growth,"S. cerevisiae deletion strains, locus YMR129W, stronger effect = lower value",0.981
same,normalized growth,"S. cerevisiae deletion strains, locus YMR205C, strain PFK2, stronger effect = lower value",0.983
same,normalized growth,"S. cerevisiae deletion strains, locus YMR223W, strain ubp8, stronger effect = lower value",0.129 (active)
same,normalized growth,"S. cerevisiae deletion strains, locus YMR231W, strain pep5, stronger effect = lower value",0.951
same,normalized growth,"S. cerevisiae deletion strains, locus YMR263W, strain SAP30, stronger effect = lower value",0.99
same,normalized growth,"S. cerevisiae deletion strains, locus YMR307W, strain GAS1, stronger effect = lower value",1.05
same,normalized growth,"S. cerevisiae deletion strains, locus YNL067W, strain RPL9B, stronger effect = lower value",0.991
same,normalized growth,"S. cerevisiae deletion strains, locus YNL071W, strain lat1, stronger effect = lower value",0.973
same,normalized growth,"S. cerevisiae deletion strains, locus YNL128W, strain TEP1, stronger effect = lower value",0.976
same,normalized growth,"S. cerevisiae deletion strains, locus YNL153C, strain GIM3, stronger effect = lower value",0.958
same,normalized growth,"S. cerevisiae deletion strains, locus YNL183C, strain NPR1, stronger effect = lower value",0.971
same,normalized growth,"S. cerevisiae deletion strains, locus YNL209W, strain ssb2, stronger effect = lower value",0.974
same,normalized growth,"S. cerevisiae deletion strains, locus YNL233W, strain BNI4, stronger effect = lower value",1.01
same,normalized growth,"S. cerevisiae deletion strains, locus YNL248C, strain rpa49, stronger effect = lower value",0.918
same,normalized growth,"S. cerevisiae deletion strains, locus YNL250W, strain rad50, stronger effect = lower value",0.93
same,normalized growth,"S. cerevisiae deletion strains, locus YNL271C, strain bni1, stronger effect = lower value",0.532 (active)
same,normalized growth,"S. cerevisiae deletion strains, locus YNL298W, strain CLA4, stronger effect = lower value",0.877 (active)
same,normalized growth,"S. cerevisiae deletion strains, locus YNL307C, strain MCK1, stronger effect = lower value",0.0701 (active)
same,normalized growth,"S. cerevisiae deletion strains, locus YNL322C, strain KRE1 (second series), stronger effect = lower value",0.974
same,normalized growth,"S. cerevisiae deletion strains, locus YNL322C, strain KRE1, stronger effect = lower value",0.991
same,normalized growth,"S. cerevisiae deletion strains, locus YNR049C, strain mso1, stronger effect = lower value",0.945
same,normalized growth,"S. cerevisiae deletion strains, locus YNR052C, strain pop2, stronger effect = lower value",1.03
same,normalized growth,"S. cerevisiae deletion strains, locus YOL006C, strain TOP1, stronger effect = lower value",1.06
same,normalized growth,"S. cerevisiae deletion strains, locus YOL012C, strain htz1",0.214
same,normalized growth,"S. cerevisiae deletion strains, locus YOL147C, strain pex11, stronger effect = lower value",0.987
same,normalized growth,"S. cerevisiae deletion strains, locus YOR001W, strain rrp6, stronger effect = lower value",0.965
same,normalized growth,"S. cerevisiae deletion strains, locus YOR061W, strain CKA2, stronger effect = lower value",0.991
same,normalized growth,"S. cerevisiae deletion strains, locus YOR069W, strain VPS5, stronger effect = lower value",0.989
same,normalized growth,"S. cerevisiae deletion strains, locus YOR070C, strain gyp1, stronger effect = lower value",0.965
same,normalized growth,"S. cerevisiae deletion strains, locus YOR080W, strain dia2, stronger effect = lower value",0.961
same,normalized growth,"S. cerevisiae deletion strains, locus YOR083W, strain WHI5, stronger effect = lower value",0.975
same,normalized growth,"S. cerevisiae deletion strains, locus YOR106W, strain vam3, stronger effect = lower value",0.96
same,normalized growth,"S. cerevisiae deletion strains, locus YOR136W, strain idh2, stronger effect = lower value",0.147 (active)
same,normalized growth,"S. cerevisiae deletion strains, locus YOR144C, strain elg1, stronger effect = lower value",0.996
same,normalized growth,"S. cerevisiae deletion strains, locus YOR184W, strain ser1, stronger effect = lower value",0.0809 (active)
same,normalized growth,"S. cerevisiae deletion strains, locus YOR231W, strain MKK1, stronger effect = lower value",1.03
same,normalized growth,"S. cerevisiae deletion strains, locus YOR265W, strain rbl2, stronger effect = lower value",0.968
same,normalized growth,"S. cerevisiae deletion strains, locus YOR270C, strain vph1, stronger effect = lower value",0.952
same,normalized growth,"S. cerevisiae deletion strains, locus YOR290C, strain snf2, stronger effect = lower value",0.993
same,normalized growth,"S. cerevisiae deletion strains, locus YOR316C, strain cot1, stronger effect = lower value",0.171 (active)
same,normalized growth,"S. cerevisiae deletion strains, locus YPL051W, strain arl3, stronger effect = lower value",0.967
same,normalized growth,"S. cerevisiae deletion strains, locus YPL055C, strain LGE1, stronger effect = lower value",0.946
same,normalized growth,"S. cerevisiae deletion strains, locus YPL078C, strain atp4, stronger effect = lower value",0.951
same,normalized growth,"S. cerevisiae deletion strains, locus YPL106C, strain sse1, stronger effect = lower value",0.982
same,normalized growth,"S. cerevisiae deletion strains, locus YPL240C, strain hsp82, stronger effect = lower value",0.949
same,normalized growth,"S. cerevisiae deletion strains, locus YPL241C, strain CIN2, stronger effect = lower value",0.995
same,normalized growth,"S. cerevisiae deletion strains, locus YPL256C, strain CLN2, stronger effect = lower value",1.08
same,normalized growth,"S. cerevisiae deletion strains, locus YPR119W, strain clb2, stronger effect = lower value",0.288 (active)
same,normalized growth,"S. cerevisiae deletion strains, locus YPR141C, strain kar3, stronger effect = lower value",1
same,normalized growth,"S. cerevisiae deletion strains, locus YPR163C, strain tif3, stronger effect = lower value",0.0934 (active)
same,normalized growth,"S. cerevisiae deletion strains, locus YPR167C, strain met16, stronger effect = lower value",0.152 (active)
same,normalized growth,"S. cerevisiae deletion strains, strain wtn01, stronger effect = lower value",0.0828 (active)
same,normalized growth,"S. cerevisiae strains, strain wild type, stronger effect = lower value",0.997
